Values joined by “and” are separate entries in the source; they are usually repeats but may differ in a detail not shown here. Identical values can stand only once. Active and inactive are the calls of the source.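 Rule for the calls, unless noted: active = thallium flux through the channel raised or lowered by more than 3 SD from vehicle-only wells, actives on both sides; inactive = the rest.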
Key:
[1] = signal quenchers or enhancers, Cy5 substrate/SSB – biochemical, NIH Clinical Collection, E. coli SSB, artefact control for HCV NS3 helicase inhibitor project (AID 743268; call rule not given here); details: Cy5-oligo bound E. coli SSB, fluorescence interference
[2] = test system: Hepatitis C virus NS3 helicase; assay: blockers of NS3h binding to DNA – biochemical, fluorescence polarization, NIH Clinical Collection, primary screen (AID 743270; call rule not given here); details: NS3 helicase binding to Cy5-dT15 DNA, stronger effect = higher value, concentration not given here
[3] = target: Single-stranded DNA-binding protein (Escherichia coli (strain K12)) (UniProt P0AGE0); assay: SSB-ssDNA binding inhibitors – biochemical, fluorescence polarization, NIH Clinical Collection, counter-screen for HCV NS3 helicase inhibitor project (AID 743271; in the data active = inhibition above about 28%); details: E. coli SSB-DNA binding, stronger effect = higher value, concentration not given here
[4] = compounds distorting NS3 helicase fluorescence signal – biochemical, NIH Clinical Collection, artefact control for HCV NS3 helicase inhibitor project (AID 743272; call rule not given here;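 note: HCV NS3 helicase with a Cy5 labelled single stranded DNA probe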); details: fluorescence interference counterscreen, HCV NS3 helicase assay; stronger effect = lower value
[5] = target: 6-phosphogluconate dehydrogenase, decarboxylating (Homo sapiens) (UniProt P52209); assay: inhibition of human phosphogluconate dehydrogenase – biochemical, recombinant enzyme, NADPH absorbance, primary screen (AID 1159550;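 active = at least 20% inhibition of 6-phosphogluconate dehydrogenase activity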); details: recombinant 6PGD, NADPH absorbance 341 nm; at 10 µM; stronger effect = higher value
Sequence of 6-phosphogluconate dehydrogenase, decarboxylating (Homo sapiens) (P52209 whole entry, looked up): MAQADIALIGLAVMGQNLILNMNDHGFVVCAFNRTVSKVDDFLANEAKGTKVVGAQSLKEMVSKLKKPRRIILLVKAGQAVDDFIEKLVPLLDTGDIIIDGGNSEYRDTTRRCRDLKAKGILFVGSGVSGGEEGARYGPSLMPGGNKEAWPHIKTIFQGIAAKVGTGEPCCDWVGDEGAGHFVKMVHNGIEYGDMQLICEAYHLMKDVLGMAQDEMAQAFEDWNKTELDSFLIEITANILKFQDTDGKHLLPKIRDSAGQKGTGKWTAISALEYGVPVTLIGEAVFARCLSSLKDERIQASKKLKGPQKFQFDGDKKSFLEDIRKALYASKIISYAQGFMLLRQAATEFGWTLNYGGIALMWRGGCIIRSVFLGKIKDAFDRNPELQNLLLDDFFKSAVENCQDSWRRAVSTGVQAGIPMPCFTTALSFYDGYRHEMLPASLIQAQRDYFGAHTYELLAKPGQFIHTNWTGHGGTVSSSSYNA

[6] = modulation of C. elegans fzo-1 (AID 1259413; call rule not given here;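 note: fzo-1 mutant C. elegans worms in liquid wells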); details: C. elegans fzo-1 modulator screen, mean read-out; stronger effect = higher value
[7] = EMT-state selective cytotoxicity in co-culture – imaging, PC-3E GFP, TEM4-18 mCherry, primary screen (AID 1345086;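 active = compounds killing one labelled cell type while sparing the other, by normalised counts and ratio limits, not self-fluorescent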;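 for all read-outs here: cells exposed to compound for 72 h before imaging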;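 for red/green cell ratio (normalised): normalised mesenchymal count divided by normalised epithelial count so high means epithelial killing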); details: PC-3E GFP / TEM4-18 mCherry co-culture, imaging cell counts, at 1 µM; for red/green cell ratio (normalised): actives lie on both sides, counts scaled to control wells, 1 = unselective
[8] = viability loss with induced miR-34 in A549 – imaging, A549 dox-inducible miR-34, nuclei and caspase counts, primary screen (AID 1347080;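 active = compounds whose cell count with miR-34 switched on is under 0.7 times the count with it off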); details: A549 miR-34 inducible, Hoechst nuclei count, 48 h
[9] = MELAS cybrid and Rieske KO viability enhancers – cell-based, MELAS cybrids, Rieske KO mouse fibroblasts, CellTiter-Glo, primary screen (AID 1508586;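 active = mean z-score across replicates of 1.96 or higher in either the MELAS or the Rieske mutant cell line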;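 note: z relative to plate mean and SD of compound and empty wells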); details: low glucose
[10] = target: Mitogen-activated protein kinase 7 (Homo sapiens) (UniProt Q13164); assay: Gal4-ERK5 driven luciferase induction – cell-based, HTS, primary screen (AID 1508626;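 active = luciferase signal above three times the same-plate solvent-only control wells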;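 note: luciferase driven by Gal4-ERK5 fusion binding five Gal4 sites before minimal TATA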); details: HeLa Gal4-ERK5 transactivation, 18 h, at 5 µM, stronger effect = higher value
Sequence of Mitogen-activated protein kinase 7 (Homo sapiens) (Q13164 whole entry, looked up, the tested form may be a part): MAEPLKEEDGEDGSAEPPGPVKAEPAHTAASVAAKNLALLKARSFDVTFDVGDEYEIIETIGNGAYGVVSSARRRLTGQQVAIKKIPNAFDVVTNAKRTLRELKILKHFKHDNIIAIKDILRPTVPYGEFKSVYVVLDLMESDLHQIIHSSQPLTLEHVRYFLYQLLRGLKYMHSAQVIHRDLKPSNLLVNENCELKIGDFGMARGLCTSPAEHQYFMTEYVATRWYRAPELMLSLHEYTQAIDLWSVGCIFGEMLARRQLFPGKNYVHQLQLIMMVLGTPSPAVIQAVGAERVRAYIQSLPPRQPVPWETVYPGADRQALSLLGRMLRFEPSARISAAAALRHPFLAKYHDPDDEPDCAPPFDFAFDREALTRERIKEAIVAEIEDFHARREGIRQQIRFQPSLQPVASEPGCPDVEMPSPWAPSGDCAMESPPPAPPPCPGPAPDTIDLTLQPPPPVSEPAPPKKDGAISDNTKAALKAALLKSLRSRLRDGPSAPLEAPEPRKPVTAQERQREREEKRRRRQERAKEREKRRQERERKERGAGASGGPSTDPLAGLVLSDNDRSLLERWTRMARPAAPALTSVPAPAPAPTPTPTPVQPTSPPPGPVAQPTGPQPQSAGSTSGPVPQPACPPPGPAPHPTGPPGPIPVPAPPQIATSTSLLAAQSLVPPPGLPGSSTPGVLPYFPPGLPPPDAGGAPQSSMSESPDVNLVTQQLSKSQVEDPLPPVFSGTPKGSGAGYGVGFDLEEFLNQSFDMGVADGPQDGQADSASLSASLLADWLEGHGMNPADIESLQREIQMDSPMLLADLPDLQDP

F380Y = assay: BK channel mutant inhibitors and activators – cell-based, U2OS BacMam, thallium flux, beta subunits, selectivity assay, profiling panel (AID 1259406); details: U2OS BacMam BK variants, at 30 µM;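 note: initial slope of Thallos dye fluorescence rise after thallium is added; log ratio against the mean of 0.3% DMSO vehicle wells on the same plate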
F380Y/beta1 = assay: as above; details: U2OS BacMam BK variants, at 30 µM
F380Y/beta2Delta = assay: as above; details: U2OS BacMam BK variants, at 30 µM
F380Y/beta4 = assay: as above; details: U2OS BacMam BK variants, at 30 µM
[11] = target: Calcium-activated potassium channel subunit alpha-1 (Homo sapiens) + Leucine-rich repeat-containing protein 26 (Homo sapiens) (UniProt Q12791+Q2I0M4); assay: as above; details: U2OS BacMam BK variants, F380Y/Slo1WT/gamma1, at 30 µM
Sequence of Calcium-activated potassium channel subunit alpha-1 (Homo sapiens) + Leucine-rich repeat-containing protein 26 (Homo sapiens) (Q2I0M4 whole entry, looked up, one chain of several): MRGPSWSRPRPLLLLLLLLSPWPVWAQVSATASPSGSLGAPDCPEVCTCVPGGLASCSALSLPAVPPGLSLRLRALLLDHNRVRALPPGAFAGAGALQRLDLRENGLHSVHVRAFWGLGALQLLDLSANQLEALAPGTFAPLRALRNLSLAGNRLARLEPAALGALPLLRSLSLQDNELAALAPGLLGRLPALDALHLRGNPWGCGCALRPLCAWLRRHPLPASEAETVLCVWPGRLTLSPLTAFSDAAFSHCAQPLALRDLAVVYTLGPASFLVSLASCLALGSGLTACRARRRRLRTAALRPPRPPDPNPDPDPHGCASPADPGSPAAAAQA

R275C = assay: as above; details: U2OS BacMam BK variants, at 30 µM
R275C/beta1 = assay: as above; details: U2OS BacMam BK variants, at 30 µM
R275C/beta2Delta = assay: as above; details: U2OS BacMam BK variants, at 30 µM
[12] = measured here: epithelial PC-3E GFP cell survival
[13] = measured here: mesenchymal TEM4-18 mCherry cell survival
[14] = stronger effect = lower value, cell number ratio, induced over uninduced
[15] = measured here: relative caspase fold change +Dox/-Dox
[16] = measured here: total cells with miR-34 induction, stronger effect = lower value
[17] = measured here: total cells without miR-34 induction
[18] = MELAS cybrid survival, CellTiter-Glo 48 h, stronger effect = higher value
[19] = Rieske KO mouse fibroblast survival, CellTiter-Glo 72 h

Nc1ncnc2c1ncn2[C@@H]1O[C@H](CO)[C@@H](O)[C@@H]1O
inactive: fluorescence ratio [1] 1 | inhibition [2] -4.09% | inhibition [3] -1.24% | fluorescence ratio [4] 1 | inhibition [5] -15.7% | mean signal [6] 237 | red/green cell ratio (normalised) [7] 0.96 | fold change [8, 14] 0.95 and 0.835 and 0.86 | z-score [9, 18] -2.73 and -2.26 | luciferase signal [10] 160 AU | log fold change Tl+ flux (F380Y) -0.000678 | log fold change Tl+ flux (F380Y/beta1) 0.0507 | log fold change Tl+ flux (F380Y/beta2Delta) 0.00163 | log fold change Tl+ flux (F380Y/beta4) 0.0319 | log fold change Tl+ flux [11] 0.0271 | log fold change Tl+ flux (R275C) 0.00664 | log fold change Tl+ flux (R275C/beta1) -0.0305 | log fold change Tl+ flux (R275C/beta2Delta) -0.0267
2.09 and 4.39 and 1.09: fold change [8, 15]
10300 and 12000 and 9720: cell count [8, 17]
0.95: normalised cell number [7, 13]
9780 and 10000 and 8360: cell count [8, 16]
0.99: normalised cell number [7, 12]
0.559 and 1.92: z-score [9, 19]

C[N+]1(C)CCCC(OC(=O)C(O)(c2ccccc2)c2ccccc2)C1 (centres undefined)
1.31: normalised cell number [7, 12]
0.26: z-score [9, 19]
0.965 and 1.32 and 4.07: fold change [8, 15]
10300 and 8730 and 11200: cell count [8, 16]
inactive: fluorescence ratio [1] 1.02 | inhibition [2] -3.18% | inhibition [3] -3.53% | fluorescence ratio [4] 0.96 | inhibition [5] -19.7% | mean signal [6] 266 | red/green cell ratio (normalised) [7] 1.05 | fold change [8, 14] 0.951 and 0.851 and 0.901 | z-score [9, 18] 0.378 | luciferase signal [10] 36 AU | log fold change Tl+ flux (F380Y) 0.00904 | log fold change Tl+ flux (F380Y/beta1) -0.0251 | log fold change Tl+ flux (F380Y/beta2Delta) -0.0376 | log fold change Tl+ flux (F380Y/beta4) 0.0149 | log fold change Tl+ flux [11] -0.0154 | log fold change Tl+ flux (R275C) 0.00512 | log fold change Tl+ flux (R275C/beta1) 0.0318 | log fold change Tl+ flux (R275C/beta2Delta) -0.0151
10800 and 10200 and 12500: cell count [8, 17]
1.37: normalised cell number [7, 13]

CN[C@H]1[C@@H](O[C@@H]2[C@@H](O[C@H]3[C@H](O)[C@@H](O)[C@H](N=C(N)N)[C@@H](O)[C@@H]3N=C(N)N)O[C@H](C)[C@@]2(O)C=O)O[C@H](CO)[C@@H](O)[C@@H]1O
inactive: inhibition [5] 6.7%

Source: PubChem BioAssay
